Laboratory results from PubChem BioAssay AID1159580 (chemical genetic matrix, 2015).
Where “and” joins values, the source holds several entries; their conditions need not be identical. Identical values can stand only once. Hit rate of the full screen: of about 5,500 compounds, about 2,000 (36%) were called active. Inconclusive results (about 18%) are left out. No stated cut-off is given here; in the data, active means normalized growth mostly below about 0.91 (no sharp cut-off); inconclusive means no clear call, values can overlap the other calls; inactive means mostly above about 0.92. Some of the results follow.

Assay: chemical genetic growth profiling, strain panel (AID 1159580);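 further: tested at 20 µM; growth read once vehicle control cultures reached saturation at 30 °C; 1 = growth at the plate median or of vehicle wells; lower values mean less growth of the strain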
Conditions: S. cerevisiae deletion strains, growth OD

Measured: normalized growth

O=C(O)CCCc1ccc(N(CCCl)CCCl)cc1
inactive: locus YAL021C, strain ccr4, active compounds read low 0.929 | locus YAL026C, strain drs2, active compounds read low 0.965 | locus YAL030W, strain snc1, active compounds read low 0.971 | locus YAL040C, strain CLN3, active compounds read low 1.1 | locus YBL061C, strain skt5, active compounds read low 0.985 | locus YBR009C, strain hhf1, active compounds read low 1 | locus YBR021W, strain FUR4, active compounds read low 1.01 | locus YBR023C, strain chs3, active compounds read low 0.957 | locus YBR171W, strain sec66, active compounds read low 0.983 | locus YBR229C, strain ROT2, active compounds read low 0.95 | locus YBR231C, strain swc5, active compounds read low 0.997 | locus YBR279W, strain paf1, active compounds read low 0.955 | locus YCL011C, strain gbp2, active compounds read low 0.959 | locus YCL016C, strain dcc1, active compounds read low 0.931 | locus YCL029C, strain bik1, active compounds read low 0.989 | locus YCL061C, strain MRC1, active compounds read low 0.986 | locus YCL069W, strain vba3, active compounds read low 0.977 | locus YCR088W, strain abp1, active compounds read low 0.984 | locus YDL005C, strain med2, active compounds read low 0.997 | locus YDL035C, strain GPR1, active compounds read low 0.974 | locus YDL040C, strain nat1, active compounds read low 0.979 | locus YDL074C, strain BRE1, active compounds read low 1 | locus YDL101C, strain DUN1, active compounds read low 0.986 | locus YDL185W, strain tfp1, active compounds read low 0.973 | locus YDL192W, strain arf1, active compounds read low 0.984 | locus YDR001C, strain nth1, active compounds read low 0.973 | locus YDR069C, strain doa4, active compounds read low 0.955 | locus YDR101C, strain arx1, active compounds read low 0.991 | locus YDR137W, strain rgp1, active compounds read low 0.943 | locus YDR150W, strain NUM1, active compounds read low 0.989 | locus YDR159W, strain sac3, active compounds read low 1.01 | locus YDR162C, strain NBP2, active compounds read low 0.947 | locus YDR195W, strain ref2 0.959 | locus YDR297W, strain sur2, active compounds read low 0.986 | locus YDR318W, strain mcm21, active compounds read low 0.999 | locus YDR334W, strain swr1, active compounds read low 0.969 | locus YDR335W, strain msn5, active compounds read low 0.967 | locus YDR363W, strain ESC2, active compounds read low 1 | locus YDR388W, active compounds read low 0.985 | locus YDR392W, strain spt3, active compounds read low 0.881 | locus YDR502C, strain sam2, active compounds read low 1 | locus YEL003W, strain gim4, active compounds read low 0.988 | locus YEL037C, strain rad23, active compounds read low 0.97 | locus YEL061C, strain CIN8 (second series), active compounds read low 0.966 | locus YEL061C, strain CIN8, active compounds read low 0.991 | locus YER002W, strain NOP16, active compounds read low 1.02 | locus YER015W, strain faa2, active compounds read low 0.973 | locus YER016W, strain bim1, active compounds read low 0.986 | locus YER110C, active compounds read low 0.983 | locus YER111C, strain swi4, active compounds read low 0.978 | locus YER155C, strain BEM2 (second series), active compounds read low 1.01 | locus YER155C, strain BEM2, active compounds read low 0.991 | locus YER167W, strain BCK2, active compounds read low 0.99 | locus YFR010W, strain ubp6, active compounds read low 1 | locus YGL078C, strain dbp3, active compounds read low 0.952 | locus YGL086W, strain mad1, active compounds read low 0.932 | locus YGL167C, strain pmr1, active compounds read low 0.978 | locus YGL173C, strain kem1, active compounds read low 0.999 | locus YGL227W, strain vid30, active compounds read low 0.955 | locus YGL240W, strain doc1, active compounds read low 0.97 | locus YGL248W, strain PDE1, active compounds read low 1 | locus YGL253W, strain hxk2, active compounds read low 0.925 | locus YGR135W, strain pre9, active compounds read low 1.04 | locus YGR252W, strain gcn5, active compounds read low 1.07 | locus YHR013C, strain ard1, active compounds read low 0.956 | locus YHR027C, strain rpn1, active compounds read low 0.977 | locus YHR030C, strain SLT2, active compounds read low 0.982 and 0.856 | locus YHR079C, strain IRE1 (second series), active compounds read low 0.996 | locus YHR079C, strain IRE1, active compounds read low 0.876 | locus YHR094C, strain hxt1, active compounds read low 0.983 | locus YHR129C, strain ARP1, active compounds read low 0.988 | locus YHR142W, strain chs7, active compounds read low 0.949 | locus YHR200W, strain rpn10, active compounds read low 0.981 | locus YIL066C, strain RNR3, active compounds read low 0.967 | locus YIL073C, strain SPO22, active compounds read low 1.02 | locus YIL125W, strain kgd1, active compounds read low 0.95 | locus YIR030C, strain dcg1, active compounds read low 0.983 | locus YJL092W, strain hpr5, active compounds read low 0.967 | locus YJL095W, strain BCK1 (second series), active compounds read low 0.974 | locus YJL095W, strain BCK1, active compounds read low 1.06 and 0.888 | locus YJL115W, strain asf1, active compounds read low 0.952 | locus YJL129C, strain trk1, active compounds read low 0.927 | locus YJL134W, strain LCB3, active compounds read low 0.983 | locus YJL154C, strain vps35, active compounds read low 0.972 | locus YJL164C, strain tpk1, active compounds read low 0.988 | locus YJL166W, strain qcr8, active compounds read low 1 | locus YJL168C, strain set2, active compounds read low 0.984 | locus YJL187C, strain SWE1 (second series), active compounds read low 1 | locus YJR043C, strain POL32, active compounds read low 0.963 | locus YJR066W, strain TOR1, active compounds read low 0.967 | locus YJR075W, strain HOC1, active compounds read low 1.02 and 0.993
